TDP1 cell CPT – qHTS for Inhibitors of human tyrosyl-DNA phosphodiesterase 1 (TDP1): qHTS in cells in presence of CPT | actives 12% (n = 420,000) | AID 686979, 2013 | chicken DT40 Tdp1-/-;hTDP1 cells + 20 nM CPT, ATP luminescence, 48 h | Potency, µM (series often up to 46.2 µM), for the others: at the top dose activity change, negative = growth inhibition, most hits filed as inhibitors; note: potency is the fitted concentration of half-maximal effect; nearly all actives have a fitted effect of over 55% in size
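Chicken DT40 Tdp1-/- cells stably complemented with human TDP1 were seeded at 400 cells/well in medium containing 20 nM camptothecin, exposed to pin-transferred compounds, and grown at 37 °C for at least 48 hr. Viability was read as ATP luminescence.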
CtBP-E1A blk – qHTS Assay for Inhibitors of the CtBP/E1A Interaction; CtBP / adenovirus E1A interaction (AlphaScreen); AlphaScreen GST-E1A/His-CtBP binding, 1536-well; hits give low values; activity change, % (concentration not given with the values); actives 0.49% (n = 340,000); AID 651724, 2012; in the data active = activity change below about -65%; inconclusive = mostly about -30% to -63%
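Homogeneous bead-based format: GST-tagged E1A captured on glutathione donor beads, His-tagged CtBP on nickel acceptor beads; compounds precede bead addition by 2 h at 37 °C.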
TDP1 inh – qHTS Assay for Inhibitors of Tyrosyl-DNA Phosphodiesterase (TDP1) | Tyrosyl-DNA phosphodiesterase 1 (Homo sapiens), Q9NUW8 | recombinant TDP1, AlphaScreen DNA substrate cleavage | Potency, µM (titrated, usually from 130 µM), for inactives: at the highest dose activity change, negative = inhibition, hits mostly inhibitors | actives 0.28% (n = 350,000) | AID 485290, 2010; note: potency is the fitted concentration of half-maximal effect; nearly all actives have a fitted effect of over 40% in size
Target sequence (Q9NUW8 whole entry, looked up): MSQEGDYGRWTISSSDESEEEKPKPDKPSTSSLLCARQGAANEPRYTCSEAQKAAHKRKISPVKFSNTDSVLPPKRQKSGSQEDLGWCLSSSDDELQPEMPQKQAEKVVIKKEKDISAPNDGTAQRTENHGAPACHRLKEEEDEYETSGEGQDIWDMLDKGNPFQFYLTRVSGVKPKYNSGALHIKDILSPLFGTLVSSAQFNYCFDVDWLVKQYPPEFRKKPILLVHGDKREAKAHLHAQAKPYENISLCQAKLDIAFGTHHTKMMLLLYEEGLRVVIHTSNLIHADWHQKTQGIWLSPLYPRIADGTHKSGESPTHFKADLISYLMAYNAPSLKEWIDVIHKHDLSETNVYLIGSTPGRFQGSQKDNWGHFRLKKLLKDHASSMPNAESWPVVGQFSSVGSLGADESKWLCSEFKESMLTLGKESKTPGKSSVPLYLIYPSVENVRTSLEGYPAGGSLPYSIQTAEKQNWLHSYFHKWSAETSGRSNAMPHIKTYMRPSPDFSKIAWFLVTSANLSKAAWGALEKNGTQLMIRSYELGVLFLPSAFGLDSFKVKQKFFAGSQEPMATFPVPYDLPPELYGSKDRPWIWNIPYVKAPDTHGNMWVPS
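Enzyme-compound mixtures sat 15 min at room temperature, followed by a 5 min reaction with 15 nM final substrate and 10 min with AlphaScreen beads. Recombinant human Tdp1 was used at 1 nM final.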
IL1B secr inh – qHTS for Inhibitors of Inflammasome Signaling: IL-1-beta AlphaLISA Primary Screen | THP-1 LPS/ATP IL-1B secretion, AlphaLISA, 16 h; hits give low values | activity change, % at 57.5 µM | actives 4.7% (n = 360,000) | AID 743279, 2014; in the data active = activity change below about -50%; inconclusive = mostly about -30% to -49%
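THP-1 cells pretreated 1 hr with compounds (up to 57.5 uM final), then stimulated with LPS (250 ng/mL final) plus ATP (1.25 mM final); secreted IL-1B measured by AlphaLISA after 16 hr, decreased signal indicating inhibition.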
DT40 TDP1 no CPT – qHTS for Inhibitors of human tyrosyl-DNA phosphodiesterase 1 (TDP1): qHTS in cells in absence of CPT; actives 15% (n = 420,000); Potency, µM (series often up to 46.2 µM), for inactives: at the highest dose activity change, negative = growth inhibition, actives largely listed as inhibitors; DT40 Tdp1-/- hTDP1 cells, no CPT, ATP luminescence, 48 h; note: potency is the fitted concentration of half-maximal effect; nearly all actives have a fitted effect of over 55% in size
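Camptothecin absent (DMSO only). Human TDP1-complemented DT40 knockout cells, 400 cells/well, 37 °C for minimum 48 hr; ATP measured via CellTiter-Glo, 30 min dark incubation, luminescence.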
Six1-Eya2 blk – qHTS Assay for Inhibitors of the Six1/Eya2 Interaction; Homeobox protein SIX1 (Homo sapiens) + Protein phosphatase EYA2 (Homo sapiens), …; AlphaScreen GST-Six1/His-Eya2 binding, biochemical; hits give low values; activity change, % (concentration not given with the values); actives 0.56% (n = 360,000); AID 651725, 2012; in the data active = activity change below about -65%; inconclusive = mostly about -30% to -63%
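AlphaScreen with GST-Six1 and His-Eya2 (5X mix: 250 nM and 500 nM), glutathione donor and nickel acceptor beads; buffer 50 mM Tris pH 8.0, 300 mM NaCl, 1 mM TCEP; 1 h at 37 C in the dark.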
Starred values were filed as active, the others as inactive; u = inconclusive; x = no result given; ! = not confirmed by another sample. In the library only some 18% were active in any assay of this set; here they are far more common. Unless noted, calls come from the whole dose curve; as a rule, active = well fitted curve in the direction sought with a large enough effect; inconclusive = small, poorly fitted or top-dose-only effect, or another doubt; inactive = no such curve, though single readings can be large; an effect the other way counts as inactive or inconclusive. % is set by controls: 0 for no effect and ±100 for the full control effect.

SMILES	TDP1 cell CPT	CtBP-E1A blk	TDP1 inh	IL1B secr inh	DT40 TDP1 no CPT	Six1-Eya2 blk
O=C(/C(=C/O)N=Nc1ccccc1)c1ccncc1	u	-5.8	5.6%	6.7	u	-12.7
CC(=O)NCCNc1ncnc2ccc(-c3ccoc3)cc12	-12.5%	x	x	x	-15.3%	x
CC(=O)c1cccc(NC(=O)c2ccoc2C)c1	8.7%	-6.3	-4.7%	42.7	-2.1%	-1.8
O=C(Nc1c(C(=O)Nc2ccc(F)cc2)oc2ccccc12)c1cc2ccccc2o1	u	x	-6.4%	x	18.4µM*	x
NCCCC[C@H]1CN=C(N)N1CC1CCCCC1	-13.8%	0.7	x	-0.7	-2.9%	7.9
CCOC(=O)c1sc2nc3n(c(=O)c2c1C)CCC(C)CC3 (configuration not stated)	u	6.6	0.0%	u	u	3.9
Cc1ccc(N(Cc2cccs2)C(=O)COc2ccccc2[N+](=O)[O-])cc1	20.6µM*	x	0.5%	x	23.1µM*	x
O=C(Cc1ccccc1F)Nc1ccc(S(=O)(=O)N2CCCCC2)cc1	-21.3%	6.7	1.4%	5.4	4.1%	2.8
O=C(NC1CCCCC1)C(c1ccc(F)cc1)N(Cc1ccco1)C(=O)c1ccccn1 (configuration not stated)	0.82µM*	-8.7	1.3%	-8.1	-24.5%	-6.6
COC(=O)c1sc(-c2ccccc2)cc1NC(=O)Nc1ccc(F)cc1	u	x	5.1%	x	u	x
O=C(OC1CCCCC1=O)c1cc(S(=O)(=O)N2CCOCC2)ccc1F (configuration not stated)	-13.2%	10.8	3.1%	-2.1	15.6%	7.4
COc1cccc(CNC(=O)c2nn(-c3ccccc3Cl)nc2CO)c1	u	x	2.3%	x	-28.3%	x
COCCn1ccc2c(OCC(=O)Nc3cccc(OC)c3)cccc2c1=O	u	x	-2.6%	x	14.6µM*	x
Cc1cc(S(=O)(=O)Nc2ccc(C(=O)N3CCN(C(=O)c4ccco4)CC3)cc2)ccc1F	u	-2.6	6.6%	5.6	u	8.9
CCOC(=O)c1ccc(-n2c(CN3CCOCC3)nc3ccc([N+](=O)[O-])cc3c2=O)cc1	-10.0%	1.5	1.2%	45.4	-3.8%	0.0
O=C(Cn1cc(C(=O)C(F)(F)F)c2ccccc21)Nc1ccccc1F	8.2%	-0.3	x	20.6	3.4%	4.0
CCOC(=O)C1CCN(C(=O)c2ccc3c(c2)sc2nc(-c4ccc(OC)cc4)cn23)CC1	23.1µM*	x	3.9%	x	23.1µM*	x
O=C(O)c1ccc2[nH]c3c(c2c1)CSCC3	-0.9%	4.5	20µM*	-18.0	0.6%	-3.2
CS(=O)(=O)N1CC2CCCN2c2ccc(C(F)(F)F)cc21 (configuration not stated)	-5.3%	x	-2.7%	-8.6	-25.7%	7.1
COc1ccc(C(CC(=O)NCc2ccccc2)N2Cc3ccccc3C2=O)cc1 (configuration not stated)	u	x	5.6%	x	23.1µM*	x
Cc1ccccc1C(C(=O)NCc1ccccc1)N(Cc1ccco1)C(=O)c1ccccn1 (configuration not stated)	u	-5.8	2.0%	-15.2	14.6µM*	0.0
COc1ccc(N=C/C=C2\C=C(c3ccccc3)OC(C)(C)O2)cc1	16.4µM*	-20.6	10.0%	-1.3	u	u
CC1CCCN(c2ccc(C(=O)Nc3nnc(C4CC4)s3)cc2[N+](=O)[O-])C1 (configuration not stated)	4.5%	0.5	5.8%	-9.6	-1.1%	1.3
COCC(=O)N(C)[C@H]1C[C@H]2c3[nH]c4ccccc4c3CCN2C(=O)[C@H]1[C@H](C)O	-20.1%	5.2	x	19.4	u	1.0
COc1ccc(NC(=O)c2cc(SC)ccc2Cl)cc1	23.1µM*	3.3	0.6%	u	u	-0.9
SMILES	TDP1 cell CPT	CtBP-E1A blk	TDP1 inh	IL1B secr inh	DT40 TDP1 no CPT	Six1-Eya2 blk
O=C(NC(=S)Nc1ccc(CN2CCOCC2)cc1)c1ccc(-c2ccc(Cl)cc2)o1	u	x	1.2%	0.0	u	3.3
CCO[C@@H]1OC(C(=O)N2CCN(Cc3ccccc3)CC2)=C[C@H](c2ccc(Br)cc2)[C@H]1CCCO	u	-6.7	5.1%	-22.2	23.1µM*	-12.4
Cc1ccc(/C=C/S(=O)(=O)NCC(=O)O)cc1	3.5%	-9.9	-5.5%	-9.8	-4.5%	5.8
CN(C)CC/C=C1/c2cc(F)ccc2Sc2ccc(Cl)cc21	u	-23.7	x	-51.4*	18.4µM*	-24.6
O=C(Cn1cnc2c(NCc3ccccc3)ncnc21)NCC1CCCO1 (configuration not stated)	-18.4%	-3.6	x	24.4	-17.7%	0.4
COc1ccc2c(c1)[nH]c1c(=O)n(/N=C/c3ccc(OC)c(CN4CCCC4)c3)cnc12	u	-8.3	0.0%	u	u	-9.0
COc1ccc(Nc2nc3ccccc3nc2NS(=O)(=O)c2ccc(Cl)cc2)cc1OC	9.2µM*	x	x	x	u	x
CC(=O)c1c(C)oc2ccc(NS(=O)(=O)c3ccc(F)cc3C)cc12	23.1µM*	11.2	x	7.3	18.4µM*	13.0
CN(Cc1ccc(F)cc1)C(=O)c1cc(S(=O)(=O)N2CCCCC2)ccc1N1CCOCC1	u	5.1	1.6%	-5.1	16.4µM*	-3.9
O=C(Nc1ccc(C(F)(F)F)cc1)c1cc(S(=O)(=O)NC2CCCCC2)ccc1F	13µM*	x	0.0%	x	18.4µM*	x
Cc1ccc(/C=N/NC(=O)c2csc3c2CCCC3)cc1	1.3µM*	-5.5	-3.1%	0.6	1.3µM*	-12.1
